A selection: hits, their analogues and other compounds. The true share with any hit is near 4.7%.
HTT-AS act = Primary qHTS for Identification of Small Molecule Activators of Huntingtin-Antisense Promoter Activity. Potency, µM (doses to about 57.5 µM), actives largely listed as activators. 48,000 tested, 0.24% active. HEK293 HTT-AS promoter firefly luciferase reporter, 24 h; response scale: percent change from vehicle, -100% = no light; note: nearly all actives have a fitted effect of over 55% in size
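Firefly luciferase readout (Dual-Glo, 10 min RT) after 24 h, 37 °C compound exposure (final up to 57.5 uM) of HEK293 reporter cells cultured 24 h beforehand; PTC124 at 50 uM final as control inhibitor; activity scaled vehicle 0%, zero RLU -100%.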
NTMT1 inhibitor = Primary qHTS for Inhibitors of N-terminal methyltransferase 1 (NTMT1): MTaseGlo Assay; N-terminal Xaa-Pro-Lys N-methyltransferase 1 (Homo sapiens), Q9BV86; NTMT1 MTase-Glo SAH luminescence, purified enzyme; Potency, µM (top dose mostly 114 µM), most hits filed as inhibitors; 59,000 tested, 2.5% active; AID 1645870, 2021; note: nearly all actives have a fitted effect of over 65% in size
Target sequence (Q9BV86 whole entry, looked up): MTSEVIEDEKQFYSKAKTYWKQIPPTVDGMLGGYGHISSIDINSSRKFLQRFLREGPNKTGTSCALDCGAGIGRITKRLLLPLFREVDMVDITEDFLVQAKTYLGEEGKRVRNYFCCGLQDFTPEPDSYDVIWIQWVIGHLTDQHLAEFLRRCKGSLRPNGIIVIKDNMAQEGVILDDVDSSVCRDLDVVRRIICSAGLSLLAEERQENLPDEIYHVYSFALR
DRV1 agonist = qHTS for Agonists of Human Resolvin D1 Receptor DRV1; Probable G-protein coupled receptor 32 (Homo sapiens), O75388; CHO-K1 GPR32 beta-arrestin PathHunter luminescence, 90 min; zero percent set by DMSO-only wells; activation, % at 76.9 µM; 48,000 tested, 2.5% active;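 active = activation of at least 60% and not above a set upper limit, about 1 call in 100 departs from these limits; inconclusive = activation of 40% to 60%, or above that upper limit; inactive = activation under 40%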
Target sequence (O75388 whole entry, looked up): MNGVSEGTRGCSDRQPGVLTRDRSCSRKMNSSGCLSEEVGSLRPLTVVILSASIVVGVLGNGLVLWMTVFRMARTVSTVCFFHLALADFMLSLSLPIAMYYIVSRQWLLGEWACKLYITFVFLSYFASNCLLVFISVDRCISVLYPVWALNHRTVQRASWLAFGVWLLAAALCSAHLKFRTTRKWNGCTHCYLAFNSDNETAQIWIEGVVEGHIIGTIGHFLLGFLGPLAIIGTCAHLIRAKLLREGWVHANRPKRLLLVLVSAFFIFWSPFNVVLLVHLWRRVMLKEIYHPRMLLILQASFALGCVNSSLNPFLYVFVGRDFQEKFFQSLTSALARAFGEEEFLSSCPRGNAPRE
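Agonism was scored as beta-arrestin recruitment to ProLink-fused GPR32 in stably transfected CHO-K1 cells, giving a chemiluminescent beta-Gal signal; compounds were incubated 90 min at 37 °C.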
HTT promoter inh = Primary qHTS for Identification of Small Molecule Inhibitors of Huntingtin Promoter Activity. HEK293 HTT promoter firefly luciferase reporter, 24 h. Potency, µM (series often up to 57.5 µM), most hits filed as inhibitors. 48,000 tested, 0.93% active. AID 1508623, 2021; note: nearly all actives have a fitted effect of over 50% in size
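Luminescence was read after Dual-Glo reagent and a 10 min room-temperature incubation. Values were normalized to vehicle (0% activity) and zero RLU (-100% activity). Reporter HEK293 cells had been exposed to compounds (up to 57.5 uM final) for 24 h.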
FH mod = Identification of activators of human fumarate hydratase by quantitative high-throughput screening; Fumarate hydratase, mitochondrial (Homo sapiens), P07954; FH coupled MDH/diaphorase resazurin fluorescence, 15 min; Potency, µM (top dose mostly 79.9 µM), hits mostly inhibitors; 54,000 tested, 0.22% active; note: the screen sought activators but most active calls are inhibition curves; nearly all actives have a fitted effect of over 45% in size
Numbers stand for hits; – = inactive; ? = inconclusive; · = no result given; ! = not confirmed by another sample; [ ] = another dose, or the depositor's remark. Unless noted, calls come from the whole dose curve; as a rule, active = well fitted curve in the direction sought with a large enough effect; inconclusive = small, poorly fitted or top-dose-only effect, or another doubt; inactive = no such curve, though single readings can be large; an effect the other way counts as inactive or inconclusive.

SMILES	HTT-AS act	NTMT1 inhibitor	DRV1 agonist	HTT promoter inh	FH mod
Cc1ccccc1NC(=O)c1c(NC(=O)c2ccncc2)sc2c1CCC(C(C)(C)C)C2 (centres undefined)	–[11.5 µM]	–	72	–	?
O=C(Nc1ccc(Br)cc1)c1ccc(F)c(S(=O)(=O)N2CCCc3ccccc32)c1	–	–	–	2.2µM	–
CC(=O)N1CCCc2cc(S(=O)(=O)N3CCC(C(=O)Nc4c(C)cccc4C)CC3)ccc21	–	–	–	20µM	–
O=C(CSc1nccn1Cc1ccco1)Nc1ccc(F)cc1	–	–	–	–	–
CCCOC(=O)c1cccc(Nc2nc(C(=O)OCC)nc3ccccc23)c1	–	–	92.6	?	?
CC(C)(C)c1ccc(O)c(O)c1	–	4.47µM	?	?	39.9µM
Cc1ccc(Cl)cc1-n1ncc2c(NCCCc3ccccc3)ncnc21	–	–	78	?	?
COc1ccc(OC(=O)CSc2nnc(-c3ccc(F)cc3)o2)cc1	–	–	–	–	–
O=C(O)c1ccc(O)c2ncc(N3CCC(N4CCOCC4)C3)cc12 (centres undefined)	·	–	·	·	·
COc1cc(OC)c(OC)cc1CN1CCc2nc(Nc3ccc4c(c3)OCCO4)ncc2C1	–	–	–	–	–
Cc1nc2c(c(C)nn2C(C)(C)C)c(C)c1CCC(=O)Nc1ccc(F)cc1	–	–	74.1	–	–
COc1ccccc1N1CCN(C(=O)C2CCCN(S(=O)(=O)c3ccc4c(c3)CCCN4C(C)=O)C2)CC1 (centres undefined)	–	–	?	?	–
Cc1ccc(-n2ncc3c(NCc4ccccc4)ncnc32)cc1Cl	–	–	62	–	–
CCS(=O)(=O)c1ncc(Cl)c(C(=O)N(Cc2ccccc2)c2ccc(OC)cc2)n1	–	–	–	15.8µM	–
O=c1c(O)c(-c2ccc(O)cc2)oc2cc(O)cc(O)c12	?	?	·	–	–
Oc1ccc(O)cc1	–	35.5µM	–	–	3.55µM
CCCCNC(=O)CCCN1C(=O)c2ccccc2Sc2ncccc21	–	–	–	–	–
COc1ccccc1Cc1nc2ccccc2nc1SCC(=O)N1CCC(C)CC1	–	–	64.4	?	–
CN(C)c1ccc(Nc2ncnc3sc4c(c23)CCCC4)cc1	–	?	–	11.2µM	?
C#C[C@]1(O)CC[C@@H]2[C@@H]3CCC4=CC(=O)CC[C@@H]4[C@H]3CC[C@@]21CC	–	–	·	–	–
Oc1c(C(c2ccc(Cl)cc2Cl)N2CCOCC2)sc2nc(-c3ccco3)nn12 (centres undefined)	–	–	89.9	–	–
COc1ccc(-c2cc(C(=O)Nc3c(C)nn(Cc4ccccc4C)c3C)no2)cc1	·	·	–	·	·
CC(=O)OCc1cnc(C)c2oc(=O)c(C(=O)Nc3cccc(F)c3)cc12	–	–	–	–	–
O=C(Cn1nc2c(cc1=O)CCCC2)NCc1ccc(Cl)cc1	–	–	–	–	–
COc1ccc(C2c3c(n(C)c4ccccc34)C(=O)N2CC(=O)Nc2c(C)cc(C)cc2C)cc1 (centres undefined)	–	–	–	?	–
SMILES	HTT-AS act	NTMT1 inhibitor	DRV1 agonist	HTT promoter inh	FH mod
Nc1cccc2c(N)cccc12	–	35.5µM	–	–	–
CCOC(=O)C(CC)Sc1ncnc2sc3c(c12)CCCC3 (centres undefined)	–	–	–	–	–
Cc1nn(-c2ccccc2)c2c1N(CCCC(=O)NCc1ccc(OC(C)C)cc1)C(=O)CS2	–	–	–	14.1µM	–
O=c1c(O)c(-c2ccc(O)c(O)c2)oc2cc(O)ccc12	–	50µM!	·	?	27µM![activator]
O=C(O)C1(Cc2cccc(Nc3nccs3)n2)CCC(Oc2cccc(Cl)c2F)CC1 (centres undefined)	–	28µM	·	–	–
O=C(CNC(=O)C1CCCCC1)OC(C(=O)c1ccccc1)c1ccccc1 (centres undefined)	·	89.1µM	·	·	·
CC(=O)c1cc(C(=O)N[C@@H](C)Cn2ccc(-c3ccc(C#N)c(Cl)c3)n2)[nH]n1	·	–	·	·	–
COc1cc(NC(=O)CCc2c(C)nc3cc(-c4ccccc4)nn3c2C)cc(OC)c1OC	–	–	–	4µM	–
CCn1cc(C(=O)NCCCN2CCCC(C)C2)c(=O)c2cc(S(=O)(=O)N(C)C3CCCCC3)ccc21 (centres undefined)	–	–	–	–	–
CN(C)c1ccc(O)c2c1C[C@H]1C[C@H]3[C@H](N(C)C)C(=O)C(C(N)=O)=C(O)[C@@]3(O)C(=O)C1=C2O	–	79.4µM!	–	–	–
N#CC1=C2SCN(C3CCCCC3)CN2C(=O)CC1c1ccc(F)cc1 (centres undefined)	–	25.1µM	?	–	–
Cc1cccc(CN2CCN(CC(=O)NCCc3ccc(Cl)cc3)C2=O)c1	–	–	74.8	–	–
CCS(=O)(=O)c1ncc(Cl)c(C(=O)NCc2ccc(OC)cc2)n1	–	–	–	?	–
Cc1cn2c(-c3cn[nH]c3)cnc2c(Nc2ccc(C(=O)N3CCNCC3)cc2F)n1	–	–	·	?	–
COc1ccc(-c2nc3ccccc3s2)cc1NC(C)=O	1.41µM	–	–	–	–
Cc1nc(-c2ccc(OCC(C)C)c(C#N)c2)sc1C(=O)O	–	?	–	5.01µM!	?
CCCNC(=O)C1CCN(Cc2cc3ccccc3n2Cc2ccccc2)CC1	–	–	–	–	–
CC(C)OCCCNc1ncnc2sc3c(c12)CCCC3	–	50.1µM	104.1	?	–
CC(C)OC(=O)C1=CN(C(=O)c2ccc(F)c(F)c2)CC(C)(C)c2c1[nH]c1ccccc21	–	–	·	–	–
Oc1ccc(C2CCN(c3ccnc4ccccc34)CC2)cc1O	–	10µM!	·	?	–
C#C[C@]1(O)CC[C@H]2[C@@H]3CCc4cc(OC)ccc4[C@H]3CC[C@@]21C	–	–	69	–	–
CCc1ccc(Sc2cc(C(=O)NCCCN3CCCC(C)C3)c3ccccc3n2)cc1 (centres undefined)	–	–	88.0	–	–
N[C@@H](Cc1cc(I)c(O)c(I)c1)C(=O)O	–	14µM	–	–	–

Screens deposited in PubChem BioAssay by National Center for Advancing Translational Sciences (NCATS).
